# Measurements from PubChem BioAssay.
# Measured potencies and affinities stand elsewhere. Active and inactive are the calls of the source.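 Rule for the calls: active = a dose-response fit showing signal loss, with half-maximal concentration no higher than twice the top tested dose; inconclusive = flat fit between 30% and 70% signal loss, or poor fit; inactive = the rest.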
# Assay: HepG2 cell cytotoxicity, dose response, cytotoxicity control, cherry-picks, set 2 (AID 687002)
# Settings: HepG2 viability, ATP luminescence (CellTiter-Glo), 48 h; series mostly up to 26 µM
row,SMILES,outcome
1,Cc1noc(C)c1NC(=O)N(C)C[C@@H]1Oc2ccc(NC(=O)NC(C)C)cc2CC(=O)N([C@H](C)CO)C[C@H]1C,inactive
2,N#C[C@@H]1[C@@H](c2ccccc2)[C@@H](CO)N1C(=O)Cc1ccccc1,inactive
3,CN1[C@@H]2c3ccc(-c4cccnc4)c(=O)n3C[C@@H]2[C@@H](CO)[C@@H]1C(=O)N1CCc2ccccc2C1,inactive
4,CCCC(=O)Nc1ccc2c(c1)OC[C@@H](C)N(Cc1cncnc1)C[C@@H](C)[C@@H](OC)CN(C)C2=O,inactive
5,C/C=C/c1ccc([C@@H]2[C@@H](CNC(=O)C3CC3)N(C(=O)CC)[C@H]2CO)cc1,inactive
6,C[C@@H]1CN([C@@H](C)CO)C(=O)c2cccc(NC(=O)c3ccncc3)c2O[C@H]1CN(C)C(=O)Nc1ccccc1,inactive
7,CO[C@H]1CN(C)C(=O)c2ccc(NC(C)=O)cc2OC[C@H](C)N(C(=O)c2ccncc2)C[C@@H]1C,inactive
8,COc1ccc(CN(C)C[C@H]2OCCCC[C@@H](C)Oc3ccc(NC(=O)c4ccccc4)cc3C(=O)N([C@H](C)CO)C[C@@H]2C)cc1,inactive
9,Cc1cc(C)c(NC(=O)C2CCCCN2C)c(C)c1 (configuration not stated),inactive
10,C[C@@H]1CN([C@@H](C)CO)C(=O)c2cccc(N(C)C)c2O[C@H]1CN(C)C(=O)Nc1ccc(C(F)(F)F)cc1,inactive
11,Cc1noc(C)c1S(=O)(=O)N(C)C[C@@H]1OCCCC[C@@H](C)Oc2ccc(NC(=O)CCCCCC(=O)Nc3ccccc3N)cc2C(=O)N([C@H](C)CO)C[C@@H]1C,inactive
12,CCC(=O)N1[C@@H]2Cn3c(cccc3=O)[C@H]1[C@@H](C(=O)NCc1ccccc1)[C@@H]2CO,inactive
